Among all 370,000 compounds or so, about 2,100 (0.57%) were called active. This excerpt belongs to a sample that is enriched for actives. Values without a mark were called inactive.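 Rule for the calls: active = inhibition above mean plus 3 SD of compounds lying within the high and low control bounds (cut at about 19% in these data); inactive = the rest.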
Biological target: Group 3 secretory phospholipase A2 (Homo sapiens) (UniProt Q9NZ20)
Test: human group III sPLA2 inhibitors, primary screen, biochemical, QFRET, BODIPY PC-A2 liposome substrate (AID 743126);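 note: 0% = median of test compound wells and 100% = no enzyme DMSO wells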
Conditions: QFRET BODIPY PC-A2 liposome hydrolysis, fluorescence; at 12.2 µM; active compounds read high

Chain of Group 3 secretory phospholipase A2 (Homo sapiens) (Q9NZ20 whole entry, looked up): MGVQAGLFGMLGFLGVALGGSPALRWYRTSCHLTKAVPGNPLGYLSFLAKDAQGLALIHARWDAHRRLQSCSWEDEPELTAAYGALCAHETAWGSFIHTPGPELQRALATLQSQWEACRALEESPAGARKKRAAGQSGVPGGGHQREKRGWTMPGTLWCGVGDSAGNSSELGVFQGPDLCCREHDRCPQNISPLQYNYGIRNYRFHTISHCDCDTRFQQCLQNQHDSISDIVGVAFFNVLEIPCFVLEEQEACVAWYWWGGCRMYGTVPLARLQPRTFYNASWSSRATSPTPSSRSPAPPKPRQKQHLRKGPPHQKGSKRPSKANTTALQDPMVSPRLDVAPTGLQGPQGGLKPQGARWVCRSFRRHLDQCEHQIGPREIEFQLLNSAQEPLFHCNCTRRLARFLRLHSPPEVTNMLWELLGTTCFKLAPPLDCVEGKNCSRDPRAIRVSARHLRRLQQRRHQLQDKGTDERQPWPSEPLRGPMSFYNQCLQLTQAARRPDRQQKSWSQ

Compound | inhibition
C=CCn1c(SCc2ccccc2)nc2c1c(=O)[nH]c(=O)n2C | -4.25%
CC(NS(=O)(=O)c1ccc(OCC(=O)N2CCCC2)cc1)c1ccccc1 (stereo not given) | 5.02%
COc1ccc(CSc2nnc(SCC(=O)Nc3ccccc3C(F)(F)F)s2)cc1 | -11.2%
CC(C)(C)NC(=O)Cn1c(SCC(=O)Nc2nccs2)nc2ccccc21 | 3.98%
O=C(NCCC1=CCCCC1)C1CCN(S(=O)(=O)c2ccc(Cl)s2)CC1 | -2.99%
O=C(Nc1cc(F)cc(F)c1)OC1CCC12CCC(c1ccccc1)CC2 (stereo not given) | -7.77%
O=C(CC(=O)N/N=C\c1cccc(Cl)c1Cl)NCc1ccccc1 | -20.8%
O=C(Nc1cccc(F)c1)c1cc(-c2ccco2)nc2ccccc12 | 23.6% (active)
O=C(COc1ccc(S(=O)(=O)NCCc2ccccc2)cc1)N1CCCC1 | -5.12%
COC(=O)[C@]12C[C@H](CC(=O)N3CCOCC3)C(=O)N(Cc3ccc(Cl)cc3Cl)C1=C[C@H](C(C)C)O[C@@H]2C1CC1 | -5.59%
CCOC(=O)NN1C(=O)c2ccccc2NC1c1cccc(O)c1 (stereo not given) | -3.61%
COc1ccccc1C(=O)CSc1nnc(-c2ccccn2)n1-c1ccccc1 | -16.8%
Cc1ccc(-c2csc(NNC(=O)c3ccccc3)n2)cc1 | 41.2% (active)
CN(CC(=O)Nc1ccccc1[N+](=O)[O-])Cc1ccc(Br)cc1 | -9.41%
Cc1ccc(NCc2n[nH]c(=S)n2-c2ccccc2)cc1Cl | 12.3%
COc1ccc(-n2c(SCC(=O)Nc3ccc(C)c(Cl)c3)nc3ccccc3c2=O)cc1 | 14.2%
C[C@@H]1COc2cccc(N3CCCC3)c2S(=O)(=O)N1C | 2.99%
COc1ccc(-c2ccc(Nc3ccc(S(=O)(=O)N4CCCC4)cc3)nn2)cc1OC | 27.2% (active)
COc1cccc(N(C)C(=O)[C@@H](C)[C@@H](O)c2ccc3ccccc3c2)c1 | -10.3%
O=C1CC[C@@]23CCCN2C(=O)CCC[C@H]3[C@H]1Cc1ccccc1 | 3.91%
CC(C)(C)c1ccc(CSc2nnc(-c3cccs3)o2)cc1 | -0.56%
CC(C)c1cc(C(=O)N/N=C/c2ccoc2)c(O)c(C(C)C)c1 | 22.1% (active)
CC(Sc1nncn1C)C(=O)Nc1ccccc1-c1ccccc1 (stereo not given) | 1.14%
NC(Cc1ccccc1)c1csc(Nc2cc(Oc3ccccc3)ncn2)n1 (stereo not given) | 30.9% (active)
O=C(NCCc1c[nH]c2ccccc12)OCc1cn(-c2c(F)cccc2F)nn1 | -62.2%

— PubChem BioAssay AID743126 (The Scripps Research Institute Molecular Screening Center, 2013)
